Rab9 prom act: Rab9 promoter activation; Huh7 Rab9 promoter-luciferase reporter, luminescence, 24 h; Potency, µM (titrated, usually from 9.22 µM), without a hit: at the highest dose activation, negative = inhibition, actives largely listed as activators; 320,000 compounds, 2.8% hits; also: % of control where 0% means no effect; nearly all actives have a fitted effect of over 60% in size
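Cells were plated at 1500 per well in reduced-serum medium with 10% FBS and left 2 h. Compound in DMSO was then added for 24 h at 37 °C. Reporter signal was read by luminescence after 10 min with luciferase detection reagent.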
FLuc modulator: firefly luciferase modulation, counter-screen for miR-21 project; P08659; purified FLuc, Km substrates, luminescence inhibition; Potency, µM (doses to about 57.5 µM), inactives show at the top dose activity change, negative = inhibition, most hits filed as inhibitors; 360,000 compounds, 6.9% hits;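 also: plate controls were vehicle for no effect and reference inhibitor for full effect; nearly all actives have a fitted effect of over 55% in size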
Target sequence (P08659 whole entry, looked up): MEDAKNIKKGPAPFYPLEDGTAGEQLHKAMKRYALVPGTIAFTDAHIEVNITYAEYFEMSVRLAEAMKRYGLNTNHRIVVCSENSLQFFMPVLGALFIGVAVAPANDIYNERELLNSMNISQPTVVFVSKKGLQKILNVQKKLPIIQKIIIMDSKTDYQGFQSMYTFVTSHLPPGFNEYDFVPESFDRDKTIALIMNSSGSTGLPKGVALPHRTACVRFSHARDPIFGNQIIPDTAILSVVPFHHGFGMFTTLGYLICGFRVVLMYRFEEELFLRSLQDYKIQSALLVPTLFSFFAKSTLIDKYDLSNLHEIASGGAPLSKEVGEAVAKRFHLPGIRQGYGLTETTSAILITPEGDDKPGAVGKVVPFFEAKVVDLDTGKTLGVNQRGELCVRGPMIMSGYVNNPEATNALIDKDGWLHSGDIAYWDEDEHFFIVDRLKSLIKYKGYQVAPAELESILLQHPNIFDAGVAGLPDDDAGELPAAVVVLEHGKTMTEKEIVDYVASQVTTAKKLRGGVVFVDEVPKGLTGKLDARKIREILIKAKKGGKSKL
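Purified P. pyralis luciferase, 10 nM final, with Km-level 10 uM D-luciferin and 10 uM ATP in 50 mM Tris acetate pH 7.5, 10 mM Mg acetate, 0.01% Tween-20, 0.05% BSA; 6-point qHTS titration about 60 µM downward; luminescence read.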
ELG1 repair inh: ELG1-dependent DNA repair inhibition. HEK293T ELG1-luciferase reporter, luminescence, 16 h; DNA damage induced by 5-fluorouridine. Potency, µM (series often up to 46.1 µM), inactives show top-dose activity change, negative = inhibition, usual class: inhibitors. 330,000 compounds, 2.3% hits. AID 504467; also: % is scaled to controls: 0 for no effect and ±100 for the full control effect; nearly all actives have a fitted effect of over 55% in size
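Quantitative HTS, concentration-response format. 2,000 cells/well co-treated with 5-fluorouridine and compound, 16 hr in 5% CO2 at 37 °C; ONE-Glo luminescence read after 30 min.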
SMN2 splice enh: SMN2 splice variant enhancement | HEK293 SMN2-luciferase splicing reporter, luminescence, 30-36 h | Potency, µM (series often up to 46.1 µM), without a hit: at the top dose activity change, positive = activation, usual class: activators | 210,000 compounds, 2.8% hits | AID 1458; also: % of control where 0% means no effect; nearly all actives have a fitted effect of over 55% in size
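HEK293 cells carry an SMN2 minigene-luciferase reporter in which exon 7 inclusion puts luciferase in frame. Cells were seeded at 2000 cells/well, attached for 10-12 hours, then exposed to compounds for 30-36 hours at 37C before ONE-Glo luminescence.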
ELG1 genotoxic: induces genotoxicity in HEK293T cells with luciferase-tagged ELG1; HEK293T ELG1-luciferase reporter, luminescence, 16 h; Potency, µM (titrated, usually from 46 µM), for inactives: at the highest dose activity change, positive = activation, most hits filed as activators; 330,000 compounds, 1.3% hits; also: % of control where 0% means no effect; nearly all actives have a fitted effect of over 60% in size
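Cells (2,000/well) expressing the ELG1-luciferase fusion are dosed by pin tool and kept 16 hr at 37 °C, 5% CO2. Signal comes from ONE-Glo luciferase reagent after 30 min at room temperature.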
NPC1 prom act: activates the NPC1 promoter | Potency, µM (doses to about 9.22 µM), inactives show at the top dose activation, hits mostly activators | Huh7 NPC1 promoter luciferase reporter, 24 h | 320,000 compounds, 2.4% hits | AID 485313; also: % of control where 0% means no effect; nearly all actives have a fitted effect of over 60% in size
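Stable NPC1-promoter luciferase Huh7 line; cpd (DMSO) 24 h, 37 °C, 5% CO2; Amplite luciferase reagent 10 min RT; luminescence readout. qHTS format.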
* marks the source's active call; other numbers are inactive results. Sampled rows, rich in hits. Any-hit rate of the full collection: about 9.3%. Calls follow the shape of the dose curve; as a rule, active = well fitted curve in the direction sought with a large enough effect; inconclusive = small, poorly fitted or top-dose-only effect, or another doubt; inactive = no such curve, though single readings can be large; an effect the other way counts as inactive or inconclusive. Potency is read from the fitted curve at half-maximal effect.

How did O=C1CSC(c2cn(-c3ccccc3)nc2-c2cc3ccccc3oc2=O)N1Cc1ccco1 (centres undefined) do in these assays?
Rab9 prom act: -3.1%; FLuc modulator: -0.6%; ELG1 repair inh: 16.4µM*; SMN2 splice enh: -0.9%; ELG1 genotoxic: -2.0%; NPC1 prom act: -0.5%

Results for CC#CC(=O)N1CCC(n2nccc2NC(=O)c2ccc3c(c2)OCO3)CC1 ?
Rab9 prom act: 19.6%; FLuc modulator: 2.8%; ELG1 repair inh: inconclusive; ELG1 genotoxic: 16.9%; NPC1 prom act: -6.6%

How did COc1ccc(-c2nc(-c3ccccc3)nc(N3CCN(C)CC3)c2C#N)cc1 do in these assays?
Rab9 prom act: 11.4%; FLuc modulator: -0.5%; ELG1 repair inh: 20.6µM*; SMN2 splice enh: -15.9%; ELG1 genotoxic: -6.2%; NPC1 prom act: -9.0%

Results for O=C(NNC(=O)C1CCN(Cc2ccc(F)cc2Cl)CC1)Nc1ccc([N+](=O)[O-])cc1 ?
Rab9 prom act: -4.0%; FLuc modulator: -10.0%; ELG1 repair inh: inconclusive; SMN2 splice enh: -21.6%; ELG1 genotoxic: -7.4%; NPC1 prom act: -5.7%

How did COc1ccc(NC(=O)COC(=O)c2c3c(nc4ccccc24)CCCC3)cc1Cl do in these assays?
Rab9 prom act: -11.8%; FLuc modulator: 10.7µM*; ELG1 repair inh: 18.4µM*; SMN2 splice enh: -15.1%; ELG1 genotoxic: -15.6%; NPC1 prom act: 0.8%

Results for COc1ccc(C(=O)/C=C2/C(=O)Nc3ccccc32)cc1 ?
Rab9 prom act: -0.2%; FLuc modulator: 2.39µM*; ELG1 repair inh: inconclusive; ELG1 genotoxic: inconclusive; NPC1 prom act: 3.1%

How did O=C(COC(=O)c1ccc2ccccc2n1)c1ccccc1 do in these assays?
Rab9 prom act: -3.2%; FLuc modulator: 6.75µM*; ELG1 repair inh: -9.6%; SMN2 splice enh: -20.4%; ELG1 genotoxic: -17.4%; NPC1 prom act: -1.6%

What do the screens show for `Cc1c(/C=C/C(=O)c2cccs2)cnn1C`?
Rab9 prom act: inconclusive; FLuc modulator: 9.53µM*; ELG1 repair inh: inconclusive; SMN2 splice enh: -36.0%; ELG1 genotoxic: 20.6µM*; NPC1 prom act: inconclusive

What do the screens show for `Cc1ccc(C)c(NC(=O)Cc2ccc(S(=O)(=O)N3CCCCC3)s2)c1`?
Rab9 prom act: -5.0%; FLuc modulator: 5.6%; ELG1 repair inh: -15.3%; SMN2 splice enh: -34.0%; ELG1 genotoxic: -4.7%; NPC1 prom act: -8.8%

What do the screens show for `Cn1cnnc1SCC(=O)c1ccc2c(c1)CCCC2`?
Rab9 prom act: 23.5%; FLuc modulator: 19µM*; ELG1 repair inh: inconclusive; SMN2 splice enh: 4.9%; ELG1 genotoxic: inconclusive; NPC1 prom act: 14.5%

Results for CCc1ccccc1NC(=O)C1COc2ccccc2C1 (centres undefined) ?
FLuc modulator: -2.0%

Results for O=C(NCCN1CCOCC1)c1sc2cc(Cl)ccc2c1Cl ?
Rab9 prom act: 0.0%; FLuc modulator: -16.3%; ELG1 repair inh: inconclusive; ELG1 genotoxic: 16.0%; NPC1 prom act: 1.3%

Results for Cc1cccc(-c2noc(-c3cc4ccccc4oc3=O)n2)c1 ?
Rab9 prom act: 2.82µM*; FLuc modulator: 1.35µM*; ELG1 repair inh: inconclusive; SMN2 splice enh: inconclusive; ELG1 genotoxic: inconclusive; NPC1 prom act: 3.16µM*

What do the screens show for `CC(=O)Nc1c(O)nc(SCC(=O)Nc2ccc(C(C)=O)cc2)[nH]c1=O`?
Rab9 prom act: inconclusive; FLuc modulator: inconclusive; ELG1 repair inh: inconclusive; SMN2 splice enh: inconclusive; ELG1 genotoxic: 9.2µM*; NPC1 prom act: inconclusive

Results for COCCNc1oc(-c2ccc(C)cc2)nc1C#N ?
Rab9 prom act: 3.55µM*; FLuc modulator: 12µM*; ELG1 repair inh: inconclusive; SMN2 splice enh: 10µM*; ELG1 genotoxic: 5.62µM*; NPC1 prom act: inconclusive

Compound activity: PubChem, National Center for Advancing Translational Sciences (NCATS)
